Measured values taken from PubChem BioAssay AID1259313 (Sanford-Burnham Center for Chemical Genomics, 2017).
Out of some 340,000 compounds screened, about 8,500 (2.5%) were called active.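 The calls were made as follows: active = melting temperature shift of at least 10% of the positive control shift, at one fixed dose; inactive = the rest.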 This excerpt belongs to a sample that is enriched for actives.

system: Glutamate receptor ionotropic, NMDA 3A (GRIN3A) ligand-binding domain; assay: binders of NR3A ligand-binding domain, primary screen, biophysical, differential scanning fluorimetry, uHTS (AID 1259313); conditions: NR3A LBD differential scanning fluorimetry, at 25 µM, stronger effect = higher value, 0% = protein alone, 100% = glycine-bound protein

Tm shift relative to glycine control, active:
COc1cc(/C=C/C(=O)OCC(=O)Nc2cccc(Oc3ccccc3)c2)ccc1O 16.3%
COc1ccc2nc(Nc3nc4ccc(NC(C)=O)cc4s3)sc2c1 25.2%
COc1cccc(NC(=O)CN(C)C(=O)/C=C/c2cn(-c3ccccc3)nc2-c2cccs2)c1 10.7%
COc1ccc(CNC(=O)C[C@H]2C[C@H](C(=O)N3CCOCC3)[C@@]3(CCC4CCCC4)c4[nH]c5ccc(Cl)cc5c4CCN3C2=O)cc1OC 10%
Clc1ccc(Nc2ccc3ccccc3n2)cc1 45%
O=C(CSc1ccc(/C=N/NC(=O)c2cccc(F)c2)o1)Nc1ccccc1 12.4%
Brc1ccc(-c2csc(N/N=C/c3ccc4c(c3)OCO4)n2)cc1 23.4%
COc1ccc(C(=O)COC(=O)COc2ccc(C)c(C)c2)cc1 12%
COc1cc(/C=C2\Oc3ccc(C#Cc4ccc(O)cc4)cc3C2=O)cc(OC)c1 16.2%
Cc1cccc(N=C2NN=C(c3c[nH]c4ccccc34)CS2)c1 19.3%

Tm shift relative to glycine control, inactive:
COc1ccc(CCNS(=O)(=O)c2cc3c(cc2C)NC(=O)CO3)cc1OC 2.97%
O=C(C1CCCN(S(=O)(=O)c2ccccc2)C1)N1CCN(c2ccc(F)cc2)CC1 (configuration not stated) -0.26%
CCC(C)(C)NC(=O)C(c1cccc(OC)c1OC)N(CC(C)C)C(=O)CCC(=O)Nc1cc(C)on1 (configuration not stated) -1.85%
COc1ccc(Br)c2c1C(=O)CC2 2.15%
O=C(CCn1nnc2ccccc2c1=O)N[C@@H](Cc1c[nH]c2ccccc12)C(=O)O -1.09%
Cc1cccc(C)c1NC(=O)CSc1nc2c([nH]1)c(=O)n(C)c(=O)n2C -0.47%
O=C(Nc1ccc(N2CCOCC2)nc1)c1c(F)cccc1F 1.58%
O=C1CCCC2=C1C(c1ccccc1)n1c(s/c(=C/c3cccc(F)c3)c1=O)=N2 (configuration not stated) 2.84%
COCCn1nnnc1C(c1ccccc1Cl)N1CCN(c2ccccc2OC)CC1 (configuration not stated) 2.04%
CCN(CC(=O)Nc1cc(Cl)ccc1C)C(=O)CN1C(=O)NC2(CCCC2)C1=O 0.97%
O=C1NN(c2ccccc2)C(=O)/C1=C/c1ccc(-c2cccc(C(=O)O)c2)o1 -14.4%
Cc1nc(SCC(=O)c2ccccc2)c([N+](=O)[O-])[nH]1 -0.87%
CCOC(=O)N1CCN(Cc2nnc(-c3ccccc3Cl)o2)CC1 0.35%
COc1ccc(/C=N/NC(=O)Nc2ccc3nsnc3c2)c(OC)c1 -2.88%
CCC1(C(=O)c2ccccc2)C(c2cccc([N+](=O)[O-])c2)C1(C(=O)OC)C(=O)OC (configuration not stated) -4.39%
CN(NC(=O)c1ccccc1F)c1nc(C(F)(F)F)nc2ccccc12 0.16%
Cc1cccc(OCCNC(=S)NC(=O)c2cccnc2)c1 1.46%
COc1ccccc1NC(=O)c1cc(N2C(=O)C3C4CCC(C4)C3C2=O)ccc1Cl (configuration not stated) -3.68%
COc1ccc(NS(=O)(=O)c2ccc(NC(=S)NC(=O)/C=C/c3ccc(C)cc3)cc2)nn1 -7.2%
CC(=O)n1c(C=Nc2ccccc2)c(O)c2ccccc21 0.18%
Cc1ccc2cc(C)c(N3CCN(c4ccc(F)cc4)CC3)nc2c1 1.71%
O=C(CSc1nc(O)c(Cc2ccccc2)c(=O)[nH]1)Nc1nc2c(s1)CCCC2 0.31%
CCOc1cc2[nH]c(=S)n(Cc3ccc(C(=O)N4CCN(C)CC4)cc3)c(=O)c2cc1OCC -2.77%
CCN(c1ccccc1)S(=O)(=O)c1ccc(OCC(=O)N2CCCC2)cc1 -0.92%
O=C1C(=O)N(CCCN2CCOCC2)C(c2ccc([N+](=O)[O-])cc2)/C1=C(\O)c1ccc2c(c1)OCCO2 (configuration not stated) 0%
Cc1ccc(C(=O)Cn2cc([N+](=O)[O-])nc2C)cc1 2.36%
Cc1cc(C(=O)CC#N)c(C)n1CC(F)(F)F 0.49%
O=c1ccn(Cc2ccccc2Cl)cc1 0.42%
COc1ccccc1CNC(=O)c1cc(=O)c2ccccc2o1 -2.39%
Cc1ccc(Nc2c(O)nc[nH]c2=O)cc1C -3.98%
CN(Cc1ccco1)S(=O)(=O)c1nnc(NC(=O)c2ccccc2)s1 -1.03%
CC(C)c1cc(CN2CCOCC2)cc(C(C)C)c1O -0.77%
O=C(COC(=O)Cn1cnc2ccccc21)Nc1cccc2c1C(=O)c1ccccc1C2=O -5.74%
CCn1c(SCC(=O)NC2CC2)nnc1-c1ccccc1OC -19.3%
O=C(Nc1ccccc1)Oc1cccc2cccnc12 -3.82%
CCOc1ccc(NC(=O)Nc2cc(C)ccc2OC)cc1 -2.2%
Cc1ccc(-n2c(C)cc(/C=N\NC(=O)CC(=O)NC(C)C)c2C)cc1 -0.09%
